Laboratory results: the supplement of paper PMC10338343
± gives the standard deviation.

Tested on: MILI (PIWIL2) piRISC loaded with L1MC piRNA (26 nt)
Assay: pre-steady-state target cleavage rate (min^-1); guide: L1MC piRNA 5'p-UAACUAAAUACUAUGCAAGCUGUAGG; MIWI and MILI are mouse PIWI proteins and EfPiwi is from a freshwater sponge; tags in brackets are library labels; higher = faster piRNA-guided slicing of the target
Conditions: auxiliary factor: 500 nM mouse GTSF1
Method: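 Cleave-'n-Seq: a library of target RNAs (target site embedded in constant flanks, ACAGCATTCCGCGTTAGTGATATCCG... 5' flank; DNA-blocked outside the site) at 0.1 nM was incubated with 1 nM active mouse MILI or MIWI piRISC (synthetic 5'-monophosphorylated piRNA guide) with or without 500 nM mouse GTSF1 at 33 °C for 1 min to 16 h. Uncleaved targets were sequenced and normalised to non-target controls, and the pooled three trials were fitted to a burst-and-steady-state model to give the pre-steady-state cleavage rate (min^-1; k3 is constrained to at most 1e-4). Sequence is the target site only; target names encode pairing extent (gX:gY) and contiguous / 1-mismatch / 2-mismatch / bulge geometry. Fits with R² ≤ 0 are excluded.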

Row | Sequence | pre-steady-state target cleavage rate
1 | UCCUGGAUGUGCUUGCAUAGUAUUUAAUUA | 0.0357 ± 0.011
2 | UCCUGGUACAGCUUGCAUAGUAUUAAGUUA | 0.252 ± 0.041
3 | UCCUGGAUGUCCUUGCAUAGUAUUUAGUUA [g2:g19:cont:t1A] | 0.119 ± 0.018
4 | UCCUGGAUGAUGCUUGCAUAGUAUUUAGUUA | 0.228 ± 0.023
5 | UCCUGGAUGUCGUUGCAUAGUAUUUAGUCUA | 0.013 ± 0.0062
6 | UCCUGGAUCAGCUUGCAUAGUAUUAACUUA | 0.0348 ± 0.011
7 | UCCUGGAACAGGUUGCAUAGUUUUUAGUUA | 0.0335 ± 0.0065
8 | UCCUGGAACAGCUUGCUAGUAUUUAGUUA | 0.0161 ± 0.0069
9 | UCCUGGAUGAGCCUUGCAUAGUAUUUAGUUA | 0.16 ± 0.02
10 | UCCUCCAACAGCUUGCAUAGAAUUUAGUUA | 0.07 ± 0.014
11 | UCCUGGUACAGCUUGGAUAGUAAUUAGUUA | 0.226 ± 0.057
12 | UCCUGGAUGUCGAACGUAAGUAAUUAGAUA | < 0.0001
13 | UCCUCCUACAGCUUGAAUAGUAUUUAGUUA | 0.283 ± 0.015
14 | UCCUGCUACAGGUUGCAUAGUAUUUAGAUA | 0.114 ± 0.033
15 | UCCUGGAUGAGCUUCCAAAGUAUUUAGUUA | 0.0331 ± 0.0072
16 | UCCUGGAUGUCGAUGCAUAGUAAUUAGUAA | 0.0439 ± 0.013
17 | UCCUGGAUGUCGAUGCAUAGUAUUUAGUAUA | 0.0977 ± 0.016
18 | UCCUGCUACAGCUACGAUAGUAUUUAGAAA | 0.0517 ± 0.019
19 | UCCUGCUACAGCUUGCGUAGUAUUUAGUUA | 0.206 ± 0.014
20 | UCCUCCUACAGCUUGCAUAGUAUUUAGAUA | 0.205 ± 0.035
21 | UCCUGGAUGUCGAUCGCAUAGUAUUUAGUUA | 0.0384 ± 0.0094
22 | UCCUGGAUCAGCUUGCAUAGUUAUUAGUUA | 0.0248 ± 0.01

Same assay, conditions: auxiliary factor: none (no GTSF1)

Row | Sequence | pre-steady-state target cleavage rate
23 | UCCUGGAUGUGCUUGCAUAGUAUUUAAUUA | 0.00315 ± 0.003
24 | UCCUGGUACAGCUUGCAUAGUAUUAAGUUA | 0.00423 ± 0.0038
25 | UCCUGGAUGUCCUUGCAUAGUAUUUAGUUA [g2:g19:cont:t1A] | 0.00813 ± 0.0021
26 | UCCUGGAUGAUGCUUGCAUAGUAUUUAGUUA | 0.00923 ± 0.0034
27 | UCCUGGAUGUCGUUGCAUAGUAUUUAGUCUA | 0.00433 ± 0.0036
28 | UCCUGGAUCAGCUUGCAUAGUAUUAACUUA | 0.00289 ± 0.0028
29 | UCCUGGAACAGGUUGCAUAGUUUUUAGUUA | 0.00467 ± 0.0021
30 | UCCUGGAACAGCUUGCUAGUAUUUAGUUA | 0.00397 ± 0.0027
31 | UCCUGGAUGAGCCUUGCAUAGUAUUUAGUUA | 0.0071 ± 0.0027
32 | UCCUGGUACAGCUUGGAUAGUAAUUAGUUA | 0.00415 ± 0.0029
33 | UCCUCCUACAGCUUGAAUAGUAUUUAGUUA | 0.00723 ± 0.002
34 | UCCUGCUACAGGUUGCAUAGUAUUUAGAUA | 0.00283 ± 0.0027
35 | UCCUGGAUGAGCUUCCAAAGUAUUUAGUUA | 0.00379 ± 0.0027
36 | UCCUGGAUGUCGAUGCAUAGUAUUUAGUAUA | 0.00504 ± 0.0027
37 | UCCUGCUACAGCUUGCGUAGUAUUUAGUUA | 0.00688 ± 0.0029
38 | UCCUCCUACAGCUUGCAUAGUAUUUAGAUA | 0.00357 ± 0.003
39 | UCCUGGAUGUCGAUCGCAUAGUAUUUAGUUA | 0.00367 ± 0.0026
40 | UCCUGGAUCAGCUUGCAUAGUUAUUAGUUA | 0.00466 ± 0.0024
